Source: PubChem (several laboratories)
ERb coact inh = ER-beta (human) coactivator binding inhibition | hit rate 1.3% among 86,000 | Q92731 | AID 633 | TR-FRET ER-beta LBD / SRC1-Cy5 peptide binding; receptor agonist-loaded with 1 µM estradiol | inhibition, % at 25.6 µM;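 active = compounds whose percent inhibition of the receptor-coactivator binding signal exceeds about 50% in the single-dose screen, limit read from the data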;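 also: 0% = receptor plus peptide wells without compound and 100% = peptide-only wells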
Target sequence (Q92731 whole entry, looked up, the tested form may be a part): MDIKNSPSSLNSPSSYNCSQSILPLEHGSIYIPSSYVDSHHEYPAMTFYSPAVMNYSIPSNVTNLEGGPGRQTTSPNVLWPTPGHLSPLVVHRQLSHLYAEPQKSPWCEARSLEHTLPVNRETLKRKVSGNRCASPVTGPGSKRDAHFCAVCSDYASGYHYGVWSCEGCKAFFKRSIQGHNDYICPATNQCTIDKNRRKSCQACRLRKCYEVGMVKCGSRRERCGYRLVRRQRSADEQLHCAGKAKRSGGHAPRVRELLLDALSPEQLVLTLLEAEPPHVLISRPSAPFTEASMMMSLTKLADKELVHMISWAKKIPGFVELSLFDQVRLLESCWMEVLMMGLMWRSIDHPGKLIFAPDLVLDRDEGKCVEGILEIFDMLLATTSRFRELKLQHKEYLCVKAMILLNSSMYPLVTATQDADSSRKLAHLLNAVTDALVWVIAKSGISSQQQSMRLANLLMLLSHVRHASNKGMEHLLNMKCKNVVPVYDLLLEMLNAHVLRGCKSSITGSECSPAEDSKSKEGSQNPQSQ
ERa coact pot = enhances coactivator binding to human estrogen receptor alpha; hit rate 1.3% among 86,000; TR-FRET ERalpha-LBD/SRC-Cy5 coactivator binding, 2 h; 100 = basal binding, no effect; P03372; AID 639; coactivator binding (% of control), % at 25.6 µM; in the data active = activity above about 200%;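 also: binding measured in presence of low estradiol as agonist stimulus; 0% = peptide alone without receptor and 100% = receptor with peptide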
IL1B NFkB inh = blocks IL-1B driven NFkB nuclear translocation in HUVEC cells; HUVEC IL-1B NFkB p65 nuclear translocation imaging; inhibition, % at 2 µM; hit rate 0.43% among 94,000;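 active = inhibition above about 30% together with a positive call from visual inspection of the well image, limit read from the data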;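 also: nuclear over cytoplasmic p65 intensity ratio measured by imaging; 0% = IL-1B stimulated DMSO wells and 100% = unstimulated DMSO wells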
NFkB transloc pot = enhances IL-1B driven NFkB nuclear translocation. HUVEC IL-1B NFkB p65 nuclear translocation imaging. activation, % at 2 µM. hit rate 0.3% among 94,000;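 active = activation above 40%, about the mean plus 3 SD, also judged a hit on visual image review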;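 also: percent activation is computed from the nuclear over cytoplasmic p65 intensity ratio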
ERa coact inh = ER-alpha (human) coactivator binding inhibition | hit rate 1.7% among 86,000 | TR-FRET ER-alpha LBD / SRC-1 peptide, estradiol-bound | inhibition, % at 25.6 µM | P03372; in the data active = inhibition above about 50%;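 also: 0% = receptor plus peptide control and 100% = peptide only without receptor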
HUVEC tox IL1B = HUVEC cytotoxicity counter-screen, IL-1B stimulated | AID 845 | cell count reduction, % at 2 µM | HUVEC cell count loss, Hoechst imaging | hit rate 0.41% among 94,000;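 active = cell count reduction more than 3 SD above the screen-wide mean, cut at about 70% in these data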;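 also: normalized per plate to untreated control cells as the no-loss baseline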
* = called active by the depositor; · = not tested or not shown; [ ] = remark or other dose. In the library only some 3.6% were active in any assay of this set; here they are far more common.

SMILES | ERb coact inh | ERa coact pot | IL1B NFkB inh | NFkB transloc pot | ERa coact inh | HUVEC tox IL1B
O=C(c1ccc2nc(-c3ccco3)c(-c3ccco3)nc2c1)N1CCN(c2ccccc2)CC1 | 47 | 73 | -18 | 18 | 44 | 8
COc1ccc(S(=O)(=O)NNC(=O)C2Cc3c(ccc4ccccc34)O2)cc1 (stereo unspecified) | · | · | 3 | -3 | · | -28
COc1ccc(S(=O)(=O)Nc2cc(C(=O)NCCC(C)C)ccc2N2CCOCC2)cc1 | 4 | 111 | 0 | 0 | -2 | 20
CCN1C(=O)/C(=C2/C=Cc3ccccc3N2C)OC1=S | 63*[fluorescence artefact?] | 96 | 6 | -6 | 66*[fluorescence artefact?] | 10
O=C(Nc1ccc(N2CCOCC2)cc1)Nc1ccc2nc(-c3ccco3)c(-c3ccco3)nc2c1 | 59*[fluorescence artefact?] | 32 | -14 | 14 | 53*[fluorescence artefact?] | 6
CCCn1c(=O)c2ccccc2n2c(SCN3C(=O)c4ccccc4C3=O)nnc12 | 96*[fluorescence artefact?] | 111 | · | · | -3 | ·
CC(C)OC(=O)Cn1cnc2ccc(Br)cc2c1=O | -8 | 99 | 14 | -14 | -2 | 17
CC(=O)NC(c1ccco1)c1ccc2cccnc2c1O (stereo unspecified) | 59*[fluorescence artefact?] | 72 | -4 | 4 | 31 | -36
CC(=C1C(=O)c2ccccc2C1=O)N1CCN(C/C=C/c2ccccc2)CC1 | -1 | 93 | -28 | 28 | 4 | -1
O=C(Cc1cn2ccsc2n1)OCc1ccccc1 | 0 | 119 | -5 | 5 | 4 | -20
CS(=O)(=O)N(CC(=O)N1CCc2ccccc2C1)c1ccc2c(c1)OCO2 | 29 | 88 | -4 | 4 | -2 | 5
O=C(CSc1nnc(CNc2ccc(F)cc2)n1-c1ccccc1)N1CCOCC1 | 13 | 111 | 7 | -7 | -6 | -36
CCn1cc(C(=O)OCC(=O)Nc2ccc(S(=O)(=O)N3CCCC3)cc2)c(=O)c2ccc(C)nc21 | 5 | 133 | 0 | 0 | 20 | 40
CCCc1nc(SCC(=O)N2CCCc3ccccc32)c2c(=O)n(C)c(=O)n(C)c2n1 | · | · | 7 | -7 | · | 21
O=S(=O)(/N=C(/Sc1ccccc1)c1ccccc1)c1ccccc1 | 54*[fluorescence artefact?] | 64 | 6 | -6 | 77* | -107
COc1cccc(-c2cc(N)nn2C(=O)Nc2ccc(Cl)cc2)c1 | · | · | 7 | -7 | · | -8
O=C(c1ccc(COc2ccccc2Br)cc1)N1CCCCC1 | · | · | -54 | 54* | · | 0
Cc1ccc(-n2ncc3c(=O)[nH]c(SCC(=O)N4CCCCC4)nc32)cc1 | -3 | 102 | 12 | -12 | 0 | 5
CC(=O)Nc1cccc(Oc2ccc(-c3noc(C)n3)cc2)c1 | 1 | 93 | -8 | 8 | -7 | 12
CN(C)c1ccc(N=Cc2ccco2)cc1 | 70* | 66 | -7 | 7 | 29 | -124
O=C(Nc1ccc2nc(-c3ccccc3)[nH]c2c1)c1ccco1 | -3 | 100 | -8 | 8 | -2 | -8
CC(/C=N/Nc1nnc2c(n1)[nH]c1ccccc12)=C\c1ccco1 | 8 | 57 | -65 | 65* | 36 | 4
CCCN1Cc2cccc(C(=O)N3CCN(c4ccccc4)CC3)c2C1=O | -2 | 99 | -32 | 32 | -9 | 94*
CSC(=NCc1cccnc1)NS(=O)(=O)c1cccs1 | 3 | 109 | -9 | 9 | -1 | -8
CC(=O)NC(CCS(C)(=O)=O)C(=O)N1CCc2ccccc21 (stereo unspecified) | 6 | 96 | 0 | 1 | -3 | 34
SMILES | ERb coact inh | ERa coact pot | IL1B NFkB inh | NFkB transloc pot | ERa coact inh | HUVEC tox IL1B
CS(=O)(=O)N(CCc1ccccc1)CC(=O)Nc1ccc2c(c1)OCO2 | 46 | 47 | -2 | 2 | 62*[fluorescence artefact?] | 6
C=CCSc1nc2c(c(=O)n(C)c(=O)n2C)n1CC | 4 | 106 | -9 | 9 | 11 | 2
CC(=O)Oc1cccc(N2C(=O)C3CC=CCC3C2=O)c1 (stereo unspecified) | 3 | 110 | -30 | 30 | 3 | 89*
CC1CCN(c2nc(-c3ccccc3O)nc3ccccc23)CC1 | 46 | 471*[fluorescence artefact?] | -1 | 1 | 39 | 14
COc1ccc(-c2ccc(C#N)c(SCC(=O)OCc3ccccc3)n2)cc1OC | 43 | 206*[fluorescence artefact?] | -2 | 2 | -1 | 1
CC(=O)Nc1ccc(Oc2ccc3nc(C)[nH]c3c2)cc1 | 15 | 101 | 2 | -2 | 2 | 18
Cn1c(=O)c2c(nc(Oc3ccc4c(c3)OCO4)n2Cc2ccc(Br)cc2)n(C)c1=O | 52* | 103 | · | · | 2 | ·
Cc1cccc(N2CCN(C(=O)c3ccc(CS(=O)(=O)c4ccccc4C)o3)CC2C)c1 (stereo unspecified) | 6 | 91 | -48 | 49* | 0 | 7
CCn1c2ccccc2c2cc(C3N=C(N)Nc4nc5ccccc5n43)ccc21 (stereo unspecified) | 34 | 277*[fluorescence artefact?] | 15 | -15 | 27 | 13
COc1ccc(C(c2nnnn2Cc2cccs2)N2CCN(c3ccccc3F)CC2)cc1 (stereo unspecified) | -1 | 109 | -4 | 4 | 2 | -13
CCOc1ccc(C)cc1S(=O)(=O)Nc1ccc(Cl)cn1 | -8 | 113 | 1 | -1 | -8 | 20
Cc1sc(NC(=O)CSc2nnc(-c3ccc(F)cc3)o2)c(C#N)c1C | 20 | 101 | -3 | 3 | 52* | -14
O=S(=O)(c1cnc[nH]1)N1CCc2ccccc21 | 2 | 124 | · | · | -4 | ·
CC1CCN(S(=O)(=O)c2ccc(NC(=O)Cn3nnc(-c4ccccc4)n3)cc2)CC1 | 76*[fluorescence artefact?] | 126 | -2 | 2 | 94*[fluorescence artefact?] | 30
COC(=O)c1ccc(O)c(Sc2cc(C(=O)OC)ccc2O)c1 | -3 | 39 | -14 | 14 | -7 | 7
Cc1ccc(C2Oc3ccccc3C3=C2C(c2cccs2)n2ncnc2N3)cc1 (stereo unspecified) | 2 | 97 | 7 | -7 | -10 | 88*
CCc1nnc2sc(-c3ccc(NC(=O)CSc4ccc(Cl)cc4)cc3)nn12 | -2 | 225*[fluorescence artefact?] | -29 | 29 | 31 | 8
O=C(Nc1ccc(F)cc1)c1sc2cc(C(F)(F)F)cnc2c1-c1cccs1 | 21 | 185 | · | · | 21 | ·
Cc1ccc2[nH]c(=O)c(C(c3nnnn3C(C)(C)C)N(Cc3ccco3)CC3CCCO3)cc2c1 (stereo unspecified) | -7 | 127 | -26 | 26 | -18 | -19
Oc1ccccc1-c1nc(NCc2ccco2)c2ccccc2n1 | 24 | 131 | 8 | -8 | 24 | -11
N#Cc1nc(-c2ccc(OCc3ccccc3)cc2)oc1N1CCOCC1 | -1 | 108 | -5 | 5 | 4 | -32
Nc1ccc(N2CCCCCC2)cc1 | 93*[fluorescence artefact?] | 16 | · | · | 97*[fluorescence artefact?] | ·
Cn1c(Cn2nnc3ccccc32)nnc1SCC(N)=O | 1 | 103 | 9 | -9 | 6 | -7
CCCSc1nc2c(cnn2-c2ccc(C)cc2)c(=O)[nH]1 | 37 | 298*[fluorescence artefact?] | 3 | -3 | 6 | 0
COc1cccc(Cn2nnc(C(=O)Nc3ccc(C)cc3)c2N)c1 | -1 | 246*[fluorescence artefact?] | -1 | 1 | -2 | 17
Fc1ccc(-c2csc3ncnc(Nc4ccc(N5CCOCC5)cc4)c23)cc1 | · | · | 7 | -7 | · | 32
COc1cccc(OC)c1C(=O)N1CCN(c2ccccn2)CC1 | 52*[fluorescence artefact?] | 117 | -1 | 1 | -30 | -2
